PubChem BioAssay (Tox21)
Values joined by “and” are separate entries in the source; they are usually repeats but may differ in a detail not shown here. Identical values can stand only once. Results filed as inconclusive are left out. Entries that show only a call come without a potency. The source holds several records for some structures; these can differ, active in one and inactive in another. Active and inactive are the calls of the source. Unless noted, the call rests on the fitted dose curve; in most records, active means well fitted curve in the direction sought with a large enough effect in the repeat runs; inconclusive means weak or mixed curves; inactive means no such curve, though single readings can be large; an effect the other way counts as inactive or inconclusive.

Tests used:
[1] = qHTS assay to identify small molecule antagonists of the sonic hedgehog signaling (Shh) pathway (AID 1259369; calls by dose curve; further: nearly all actives have a fitted effect of over 45% in size; further: potency means the concentration at half of the fitted maximal effect)
In short: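 Stable Gli1-Luc reporter NIH/3T3 clone; quantitative HTS in stimulated mode with conditioned medium. Luminescence measured after 24hr compound treatment at 37 C.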

[2] = qHTS assay to identify small molecule agonists of the androgen receptor (AR) signaling pathway in the presence of an antagonist - cell viability counter screen (AID 1259379); further: nearly all actives have a fitted effect of over 25% in size; further: potency means the concentration at half of the fitted maximal effect;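 on activity change, negative = cytotoxicity: MDA-kb2 human breast cancer cells carrying an MMTV luciferase reporter; series mostly up to about 92 µM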
In short: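 Nilutamide-containing (3.0uM final) MDA-kb2 cultures, 3,000 cells/well, were treated with compounds across 15 concentrations. After 16 hr at 37C with no CO2, cell viability was determined by CellTiter-Fluor fluorescence in the luciferase assay wells.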

[3] = qHTS assay to identify small molecule agonists of the estrogen receptor beta (ER-beta) signaling pathway - cell viability counter screen (AID 1259380); further: nearly all actives have a fitted effect of over 30% in size; further: potency means the concentration at half of the fitted maximal effect
In short: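 Steps: plate ER-beta-UAS-bla HEK293T cells, rest 6 hr; add compounds in DMSO; incubate 16 hr at 37C, 5% CO2; add FRET substrate 2 hr; add CellTiter-Glo, wait 30 min at room temperature; read luminescence.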

[4] = biological target: Androgen receptor (Homo sapiens) (UniProt P10275); experiment: qHTS assay to identify small molecule agonists of the androgen receptor (AR) signaling pathway in the presence of an antagonist (AID 1259381; calls by dose curve; further: nearly all actives have a fitted effect of over 15% in size)
Chain of Androgen receptor (Homo sapiens) (P10275 whole entry, looked up): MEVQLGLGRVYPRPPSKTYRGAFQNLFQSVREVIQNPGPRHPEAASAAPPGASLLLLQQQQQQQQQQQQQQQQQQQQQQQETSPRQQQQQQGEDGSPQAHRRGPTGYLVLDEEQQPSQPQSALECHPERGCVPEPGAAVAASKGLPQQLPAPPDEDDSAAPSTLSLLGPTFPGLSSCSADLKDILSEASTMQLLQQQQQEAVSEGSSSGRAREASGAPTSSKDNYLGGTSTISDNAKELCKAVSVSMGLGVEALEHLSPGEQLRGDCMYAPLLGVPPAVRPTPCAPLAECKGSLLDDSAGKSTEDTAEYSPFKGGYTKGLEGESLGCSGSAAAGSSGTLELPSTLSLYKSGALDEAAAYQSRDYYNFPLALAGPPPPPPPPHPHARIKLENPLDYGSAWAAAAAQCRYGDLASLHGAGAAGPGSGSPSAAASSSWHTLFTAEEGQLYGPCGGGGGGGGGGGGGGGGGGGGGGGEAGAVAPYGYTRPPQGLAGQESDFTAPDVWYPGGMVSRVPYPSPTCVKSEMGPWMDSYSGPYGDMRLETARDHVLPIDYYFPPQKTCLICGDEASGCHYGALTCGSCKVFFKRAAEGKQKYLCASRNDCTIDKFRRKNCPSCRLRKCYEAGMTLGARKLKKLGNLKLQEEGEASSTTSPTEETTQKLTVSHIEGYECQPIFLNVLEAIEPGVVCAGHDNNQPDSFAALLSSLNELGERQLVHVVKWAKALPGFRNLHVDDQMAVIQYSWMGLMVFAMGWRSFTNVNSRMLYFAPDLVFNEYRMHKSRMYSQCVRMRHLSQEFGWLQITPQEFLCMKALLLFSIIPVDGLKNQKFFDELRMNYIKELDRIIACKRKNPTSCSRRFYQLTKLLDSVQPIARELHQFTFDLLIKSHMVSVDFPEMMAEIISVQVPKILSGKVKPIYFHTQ
In short: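 Reporter-gene luminescence from MDA-kb2 cells exposed 16hr at 37C (0% CO2) to 15-point compound titrations with 3.0uM final nilutamide as AR antagonist.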

[5] = qHTS assay to identify small molecule antagonists of the estrogen receptor beta (ER-beta) signaling pathway - cell viability counter screen (AID 1259382); further: nearly all actives have a fitted effect of over 55% in size; further: potency means the concentration at half of the fitted maximal effect; on activity change, negative = cytotoxicity: series mostly up to about 92 µM
In short: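 Viability is scored by CellTiter-Glo luminescence (30 min, room temperature) in ER-beta-UAS-bla HEK293T wells already read for reporter fluorescence. Compound exposure lasts 16 hr at 37C alongside 1nM 17-beta-estradiol in charcoal-stripped serum medium.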

[6] = biological target: Estrogen receptor (Homo sapiens) (UniProt P03372); experiment: qHTS assay to identify small molecule agonists of the estrogen receptor alpha (ER-alpha) signaling pathway in the presence of an antagonist (AID 1259383; calls by dose curve; further: nearly all actives have a fitted effect of over 15% in size; further: potency means the concentration at half of the fitted maximal effect; on activation: top concentration of the series differs between compounds)
Chain of Estrogen receptor (Homo sapiens) (P03372 whole entry, looked up): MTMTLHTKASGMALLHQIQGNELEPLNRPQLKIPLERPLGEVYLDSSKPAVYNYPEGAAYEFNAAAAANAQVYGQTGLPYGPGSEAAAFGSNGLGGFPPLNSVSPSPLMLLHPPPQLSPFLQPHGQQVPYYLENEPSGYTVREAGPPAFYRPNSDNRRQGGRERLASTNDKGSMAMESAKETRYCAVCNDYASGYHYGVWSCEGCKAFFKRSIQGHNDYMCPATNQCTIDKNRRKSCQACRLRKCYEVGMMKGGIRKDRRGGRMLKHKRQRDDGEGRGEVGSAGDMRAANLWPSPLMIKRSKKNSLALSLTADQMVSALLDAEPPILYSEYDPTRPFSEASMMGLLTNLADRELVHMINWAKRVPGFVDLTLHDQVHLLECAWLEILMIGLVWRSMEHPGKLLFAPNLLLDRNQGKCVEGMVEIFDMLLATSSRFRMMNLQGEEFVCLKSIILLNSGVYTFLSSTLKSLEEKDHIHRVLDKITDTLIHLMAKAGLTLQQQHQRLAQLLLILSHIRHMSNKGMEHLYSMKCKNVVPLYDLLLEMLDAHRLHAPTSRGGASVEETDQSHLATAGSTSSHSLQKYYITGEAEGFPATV
In short: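 Readout was ERE-driven luciferase luminescence in VM7Luc4E2 cells, which express full-length ER-alpha endogenously. Compounds were tested at 15 concentrations for 22hr alongside 10.0nM ICI-182,780 (final concentration).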

[7] = qHTS assay to identify small molecule agonists or antagonists of the thyroid stimulating hormone receptor (TSHR) signaling pathway - wild type cell line counter screen (AID 1259384; calls by dose curve)
In short: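 Wild-type Hek293 cells, 800/well, 18 h at 37C, then compound with Ro20-1724 for 30 min RT. cAMP by HTRF (cAMP-d2/anti-cAMP cryptate), 1 h RT, fluorescence read. 15 concentrations, triplicates.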

[8] = biological target: Thyrotropin receptor (Homo sapiens) (UniProt P16473); experiment: qHTS assay to identify small molecule antagonists of the thyroid stimulating hormone receptor (TSHR) signaling pathway (AID 1259385; calls by dose curve; further: nearly all actives have a fitted effect of over 20% in size; further: potency means the concentration at half of the fitted maximal effect)
Chain of Thyrotropin receptor (Homo sapiens) (P16473 whole entry, looked up): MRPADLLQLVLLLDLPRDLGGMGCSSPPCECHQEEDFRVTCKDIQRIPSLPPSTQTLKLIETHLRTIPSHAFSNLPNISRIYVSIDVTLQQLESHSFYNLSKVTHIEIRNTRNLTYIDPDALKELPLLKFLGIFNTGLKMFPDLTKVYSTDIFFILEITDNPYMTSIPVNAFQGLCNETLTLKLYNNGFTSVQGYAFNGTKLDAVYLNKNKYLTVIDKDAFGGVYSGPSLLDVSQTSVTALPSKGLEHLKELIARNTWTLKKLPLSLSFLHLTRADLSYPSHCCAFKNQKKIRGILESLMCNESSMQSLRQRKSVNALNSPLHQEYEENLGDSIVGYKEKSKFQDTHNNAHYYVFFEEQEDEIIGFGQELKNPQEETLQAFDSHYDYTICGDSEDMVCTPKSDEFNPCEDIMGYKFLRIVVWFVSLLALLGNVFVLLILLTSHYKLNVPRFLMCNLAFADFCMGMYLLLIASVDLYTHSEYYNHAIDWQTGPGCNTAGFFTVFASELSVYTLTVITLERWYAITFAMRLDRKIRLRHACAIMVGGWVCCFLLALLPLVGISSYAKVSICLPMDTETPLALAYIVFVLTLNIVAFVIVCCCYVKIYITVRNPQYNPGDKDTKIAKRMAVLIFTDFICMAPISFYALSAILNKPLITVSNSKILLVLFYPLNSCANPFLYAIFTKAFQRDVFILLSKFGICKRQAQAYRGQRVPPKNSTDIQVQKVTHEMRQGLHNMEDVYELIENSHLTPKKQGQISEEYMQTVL
In short: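 TSHR-HEK293 cells (800/well) plated 18 h, then compounds with Ro20-1724 and TSH at 1.5 ng/mL final, 30 min at room temperature. cAMP quantified by HTRF (cAMP-d2/anti-cAMP-cryptate, 1 h); 15 concentrations in triplicate.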

[9] = biological target: Estrogen receptor beta (Homo sapiens) (UniProt Q92731); experiment: qHTS assay to identify small molecule agonists of the estrogen receptor beta (ER-beta) signaling pathway (AID 1259377; active means well fitted activation curve with a large enough effect in the signal ratio in the repeat runs, not every such curve was filed as active; the % refers to the signal ratio)
Chain of Estrogen receptor beta (Homo sapiens) (Q92731 whole entry, looked up): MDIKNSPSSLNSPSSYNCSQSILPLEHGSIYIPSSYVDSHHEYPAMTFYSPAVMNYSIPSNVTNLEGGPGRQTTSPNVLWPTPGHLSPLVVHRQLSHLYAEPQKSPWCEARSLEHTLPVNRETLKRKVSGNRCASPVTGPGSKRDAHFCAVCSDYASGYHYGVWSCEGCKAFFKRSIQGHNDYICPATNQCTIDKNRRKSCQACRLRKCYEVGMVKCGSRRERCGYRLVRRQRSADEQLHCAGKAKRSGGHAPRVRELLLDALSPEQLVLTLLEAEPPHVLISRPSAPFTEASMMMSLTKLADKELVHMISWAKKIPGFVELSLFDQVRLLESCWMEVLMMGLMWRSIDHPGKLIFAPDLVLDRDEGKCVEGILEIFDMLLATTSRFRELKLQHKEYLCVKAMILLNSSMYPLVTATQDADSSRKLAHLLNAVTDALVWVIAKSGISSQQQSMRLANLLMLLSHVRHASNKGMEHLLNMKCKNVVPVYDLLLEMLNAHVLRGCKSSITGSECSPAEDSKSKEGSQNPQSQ
In short: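 qHTS in ER-beta-UAS-bla HEK293T cells: 6 hr settling, then 16 hr compound at 37C, then LiveBLAzer substrate 2 h at RT before fluorescence reading.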

[10] = biological target: Estrogen receptor beta (Homo sapiens) (UniProt Q92731); experiment: qHTS assay to identify small molecule antagonists of the estrogen receptor beta (ER-beta) signaling pathway (AID 1259378; active means well fitted inhibition curve with a large enough effect in the signal ratio in the repeat runs, not every such curve was filed as active; the % refers to the signal ratio; further: potency means the concentration at half of the fitted maximal effect)
In short: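 ER-beta-UAS-bla HEK293T cells in 2% charcoal-stripped FBS medium treated with compound plus 1nM final 17-beta-estradiol for 16 hr at 37C. Beta-lactamase reporter read by FRET substrate fluorescence after 2 hours at room temperature.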

Compound	Potency [1]	Potency [2]	Potency [3]	outcome [4]	Potency [5]	Potency [6]	outcome [7]	Potency [8]	Potency [9]	Potency [10]	activity change, negative = cytotoxicity [5]	activation [6]
Cc1ccc(C)c(O)c1C	inactive	inactive	inactive	inactive	inactive	inactive	inactive	inactive				
COc1cccc2c1C(=O)c1c(O)c3c(c(O)c1C2=O)C[C@@](O)(C(=O)CO)C[C@@H]3O[C@H]1C[C@H](N)[C@H](O)[C@H](C)O1		15.3 µM (active) and 11.9 µM (active)	inactive and 473 nM (active)		inactive	inactive	inactive		inactive	1.93 µM (active) and 11.9 µM (active)		
O=C(c1ccccc1)c1ccc(O)cc1O	27.8 µM (active)	inactive	inactive		62.3 µM (active) and inactive	19.7 µM (active) and 30.6 µM (active)		inactive				
CN(C)CCC=C1c2ccccc2CCc2ccccc21		inactive	30.6 µM (active) and 26.6 µM (active)		15.4 µM (active) and 13.7 µM (active) and 26.6 µM (active)	inactive	inactive	68.6 µM (active) and 26.6 µM (active)	inactive	68.6 µM (active)		
O=C(/C=C/c1ccccc1)OCc1ccccc1		inactive	inactive		inactive	inactive	inactive	inactive	inactive	inactive		
O=P(O)(O)O		inactive	inactive		inactive			inactive	inactive	inactive		
O=C(Nc1ccc([N+](=O)[O-])cc1Cl)c1cc(Cl)ccc1O		1.93 µM (active) and 1.46 µM (active)	8.63 µM (active) and 92 nM (active)		2.17 µM (active)	77 nM (active)	inactive	inactive			-26.7% [at 19 µM] (inactive)	-10.6% [at 19 µM] (inactive)
O=C(/C=C/C=C/c1ccc2c(c1)OCO2)N1CCCCC1		inactive			inactive	inactive and 2.17 µM (active)		inactive	inactive			
Nc1ccc(Nc2ccccc2)cc1		inactive	24.3 µM (active)		inactive	inactive						
C/C=C/C(=O)O		inactive	inactive		inactive			inactive	inactive	inactive		
CC1=CCC(C(C)(C)O)CC1 (stereo not given)		inactive	inactive	inactive	inactive	inactive	inactive	inactive				
CCCC(=O)O		inactive	inactive		inactive		inactive	inactive				
COc1c(Cl)c(Cl)c(Cl)c(Cl)c1Cl		inactive	inactive		inactive			inactive	inactive	inactive		
Nc1ccc(Cl)cc1Cl		inactive	inactive		inactive	inactive		inactive				
COC(=O)Nc1nc2ccc(S(=O)c3ccccc3)cc2[nH]1 (stereo not given)		inactive	inactive		inactive	inactive						
C[Si](C)(C)O[Si](C)(C)C		inactive	inactive		inactive		inactive	inactive	inactive	inactive		
CC(C(=O)O)c1cccc(C(=O)c2ccccc2)c1 (stereo not given)		inactive	inactive		inactive	inactive		inactive	inactive	inactive		
Cc1c(OCC(F)(F)F)ccnc1CS(=O)c1nc2ccccc2[nH]1 (stereo not given)		inactive	inactive		inactive			inactive	inactive			
S=C(NC1CCCCC1)NC1CCCCC1		inactive	inactive		inactive	inactive	inactive	inactive	inactive	6.11 µM (active)		
CN(C)CCN(Cc1cccs1)c1ccccn1		inactive	inactive		inactive	inactive	inactive	inactive				
NNc1ccc(C(=O)O)cc1		inactive	inactive		inactive		inactive	inactive	inactive	inactive		
OC1CCCCCCCCCCC1		inactive	inactive		inactive	inactive	inactive	inactive				
OC[C@H]1O[C@@H]2O[C@H]3[C@H](O)[C@@H](O)[C@@H](O[C@H]4[C@H](O)[C@@H](O)[C@@H](O[C@H]5[C@H](O)[C@@H](O)[C@@H](O[C@H]6[C@H](O)[C@@H](O)[C@@H](O[C@H]7[C@H](O)[C@@H](O)[C@@H](O[C@H]8[C@H](O)[C@@H](O)[C@@H](O[C@H]1[C@H](O)[C@H]2O)O[C@@H]8CO)O[C@@H]7CO)O[C@@H]6CO)O[C@@H]5CO)O[C@@H]4CO)O[C@@H]3CO		inactive	61.3 µM (active) and inactive		inactive		inactive	inactive				
CNCCCC12CCC(c3ccccc31)c1ccccc12		54.5 µM (active)	15.4 µM (active) and 29.8 µM (active)		15.4 µM (active) and 26.6 µM (active)	inactive		inactive	inactive	26.6 µM (active)		
CCCCC(CC)COP(=O)(OCC(CC)CCCC)OCC(CC)CCCC (stereo not given)		inactive	inactive		inactive			inactive	inactive	inactive		
CC(C)OC=O		inactive	inactive		inactive	inactive	inactive	inactive				
O=CCc1ccccc1		inactive	inactive		inactive		inactive	inactive				
O=C1OC2(c3cc(Br)c(O)c(Br)c3Oc3c2cc(Br)c(O)c3Br)c2c(Cl)c(Cl)c(Cl)c(Cl)c21		21.7 µM (active) and 16.6 µM (active)	inactive		inactive	inactive		inactive	inactive			
O=Cc1ccccc1O		inactive	inactive		inactive	inactive		inactive				
C=CC(C)(CCC=C(C)C)OC(C)=O (stereo not given)		inactive	inactive		inactive	inactive	inactive	inactive				
